From PubChem
The list is not random: actives were taken first. Their share in the collection is about 1.5%.
PI5P4Ka inh: inhibitors of human PI5P4K alpha. P48426. PI5P4Kalpha enzyme, ADP-Glo luminescence, 60 min; stronger effect = lower value. max response, %. 330,000 compounds, 1.2% hits. AID 652105; active = max response of -50% or lower; inconclusive = between -30% and -50%; inactive = -30% or higher; note: value at the top dose of about 77 µM
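Luminescence from ADP-Glo served as readout of PI5P4Kalpha activity in a qHTS format. Reaction: enzyme, substrate, compound, ATP at 5 microM final, 60 min at RT.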
GCN5L2 inh: inhibitors of human GCN5L2 histone acetyltransferase; Q92830; GCN5L2 HAT assay, ThioGlo1 CoA-SH fluorescence; Potency, µM (doses to about 58.9 µM), most hits filed as inhibitors; 390,000 compounds, 0.21% hits; AID 504327
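Titration-based screen in which CoA formation is detected via maleimide probe ThioGlo1 (50uM) turning fluorescent on thiol reaction; substrates H3(1-25) 75uM and acetyl-CoA 70uM, GCN5L2 20nM, 20 min incubation at room temperature.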
APEX1 inh: APE1 (human) endonuclease inhibition; 350,000 compounds, 0.35% hits; P27695; recombinant APE1, TAMRA/BHQ-2 abasic DNA cleavage fluorescence; Potency, µM (doses to about 65.8 µM), actives largely listed as inhibitors; note: nearly all actives have a fitted effect of over 55% in size
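Enzyme (0.75 nM final) and test compound are incubated 15 min at room temperature before adding 50 nM quenched THF abasic-site duplex. Cleavage dequenches TAMRA, followed at 525/598 nm over three reads one minute apart.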
BLM inh: blocks DNA unwinding by human BLM helicase | recombinant BLM DNA unwinding, fluorescence dequenching | Potency, µM (top dose mostly 56.1 µM), usual class: inhibitors | 350,000 compounds, 0.2% hits | P54132; note: nearly all actives have a fitted effect of over 35% in size
Target sequence (P54132 whole entry, looked up): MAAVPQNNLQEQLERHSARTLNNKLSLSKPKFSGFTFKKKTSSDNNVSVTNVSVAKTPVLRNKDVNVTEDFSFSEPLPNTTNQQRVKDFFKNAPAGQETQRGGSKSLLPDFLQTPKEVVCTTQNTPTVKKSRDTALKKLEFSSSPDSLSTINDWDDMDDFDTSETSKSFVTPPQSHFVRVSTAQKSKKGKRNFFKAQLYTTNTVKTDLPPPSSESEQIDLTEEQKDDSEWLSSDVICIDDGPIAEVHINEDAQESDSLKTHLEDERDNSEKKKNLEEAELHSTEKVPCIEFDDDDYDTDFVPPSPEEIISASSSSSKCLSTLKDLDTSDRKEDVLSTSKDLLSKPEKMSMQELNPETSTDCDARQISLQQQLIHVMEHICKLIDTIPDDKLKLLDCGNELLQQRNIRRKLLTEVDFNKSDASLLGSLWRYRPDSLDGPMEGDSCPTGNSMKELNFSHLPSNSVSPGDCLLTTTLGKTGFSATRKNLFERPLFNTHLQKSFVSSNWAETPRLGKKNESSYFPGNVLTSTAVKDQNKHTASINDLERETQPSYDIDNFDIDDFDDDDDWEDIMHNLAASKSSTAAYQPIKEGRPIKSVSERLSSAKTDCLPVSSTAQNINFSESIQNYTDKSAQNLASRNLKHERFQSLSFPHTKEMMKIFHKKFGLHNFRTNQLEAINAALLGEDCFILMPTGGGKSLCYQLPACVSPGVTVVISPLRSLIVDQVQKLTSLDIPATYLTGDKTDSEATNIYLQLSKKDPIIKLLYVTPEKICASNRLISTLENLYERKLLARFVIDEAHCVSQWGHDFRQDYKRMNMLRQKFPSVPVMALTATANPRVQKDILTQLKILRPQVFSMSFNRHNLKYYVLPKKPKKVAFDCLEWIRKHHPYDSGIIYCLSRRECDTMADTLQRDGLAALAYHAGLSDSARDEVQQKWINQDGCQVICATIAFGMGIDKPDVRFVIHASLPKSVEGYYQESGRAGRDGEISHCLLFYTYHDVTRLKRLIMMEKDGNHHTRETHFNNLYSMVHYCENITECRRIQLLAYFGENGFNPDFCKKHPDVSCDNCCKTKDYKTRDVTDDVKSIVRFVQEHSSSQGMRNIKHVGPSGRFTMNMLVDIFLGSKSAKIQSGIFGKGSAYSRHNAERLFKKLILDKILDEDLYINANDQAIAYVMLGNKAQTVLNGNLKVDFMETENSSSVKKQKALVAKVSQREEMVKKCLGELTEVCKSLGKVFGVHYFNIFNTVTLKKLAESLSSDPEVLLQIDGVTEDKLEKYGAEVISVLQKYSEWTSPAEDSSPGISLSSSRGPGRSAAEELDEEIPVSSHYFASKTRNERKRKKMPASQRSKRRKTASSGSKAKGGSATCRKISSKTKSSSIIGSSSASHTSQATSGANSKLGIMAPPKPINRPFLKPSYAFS
RECQ1 inh-1: inhibitors of human RECQ1 DNA helicase. Potency, µM (titrated, usually from 57.3 µM), hits mostly inhibitors. P46063. AID 2549. 240,000 compounds, 0.54% hits. RECQ1 DNA unwinding, red fluorescence kinetic read; note: nearly all actives have a fitted effect of over 30% in size
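50 nM RECQ1T1 preincubated 15 min with compound in Tris pH 8.0 buffer with MgCl2, DTT, Tween-20 and 2.5 ug/ml poly(dI-dC); started with 200 nM TAMRA/BHQ-2 forked duplex and 2 mM ATP. Unwinding read as fluorescence (525/598 nm), two reads 2 h apart.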
FEN1 inh: inhibitors of human flap endonuclease 1; 390,000 compounds, 0.35% hits; Potency, µM (doses to about 114 µM), usual class: inhibitors; AID 588795; Recombinant FEN1 flap cleavage, fluorescence, 15 min; note: nearly all actives have a fitted effect of over 65% in size
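Potency values derive from four-parameter Hill fits of normalized qHTS data. The reaction used 10 nM FEN1 preincubated 15 min at room temperature with compound, then 50 nM DNA substrate, read at 0 and 15 min.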
RECQ1 inh conf: confirmation of human RECQ1 helicase inhibitors; Potency, µM (highest dose often 229 µM), most hits filed as inhibitors; 610 compounds, 28% hits; shares compounds with RECQ1 inh-1; RECQ1 helicase DNA unwinding, fluorescence; note: nearly all actives have a fitted effect of over 45% in size
ADP FP counter: displaces ADP in a fluorescence polarization counter-screen for RECQ1 hits; shares compounds with RECQ1 inh-1; ADP fluorescence polarization displacement counterscreen; Potency, µM (series often up to 228 µM), most hits filed as inhibitors; 530 compounds, 27% hits; note: nearly all actives have a fitted effect of over 45% in size
RECQ1 inh-2: confirmation of human RECQ1 helicase inhibitors; shares compounds with RECQ1 inh-1; recombinant RECQ1 DNA unwinding, red fluorescence; Potency, µM (top dose mostly 119 µM), hits mostly inhibitors; 1,100 compounds, 15% hits; AID 504841; note: nearly all actives have a fitted effect of over 50% in size
Numbers stand for hits; n = inactive; u = inconclusive; x = no result given; ! = a repeat was not active. Unless noted, calls come from the whole dose curve; as a rule, active = well fitted curve in the direction sought with a large enough effect; inconclusive = small, poorly fitted or top-dose-only effect, or another doubt; inactive = no such curve, though single readings can be large; an effect the other way counts as inactive or inconclusive.

SMILES	PI5P4Ka inh	GCN5L2 inh	APEX1 inh	BLM inh	RECQ1 inh-1	FEN1 inh	RECQ1 inh-2	others
COCCn1c(C)cc(C(=O)COC(=O)c2cc3c(s2)CCC3)c1C	u	n	12.6µM	n	u	n	u
CCCCOC(=O)CSC1=C(C#N)C(c2ccccc2OC)C(C#N)C(=O)N1 (stereo not drawn)	n	n	n	n	14.1µM	n	u
COc1ccc(CN(CCCN)c2ccc(Br)cn2)cc1	x	x	x	x	x	n	x
C[N+]1(CC(=O)c2ccc3c(c2)CCCC3)CCOCC1	x	x	x	x	x	n	x
O=[N+]([O-])c1cc(F)c2cccnc2c1O	n	n	n	u	u	u	n
CC(=O)Oc1ccc2ccccc2c1C(NC(=O)Cc1ccccc1)c1ccc(Cl)cc1 (stereo not drawn)	n	u	n	n	u	n	n
CCOC(=O)C(Oc1ccc2c(-c3ccccc3)cc(=O)oc2c1)c1ccccc1 (stereo not drawn)	n	n	n	n	u	n	n
CCN(CC)S(=O)(=O)c1ccc(C(=O)NC(=S)N(CCC#N)Cc2cccnc2)cc1	n	n	n	n	n	n	x	RECQ1 inh conf=n;ADP FP counter=n
O=C1/C(=C/c2ccco2)SC(=S)N1c1cccnc1	-105	28µM	4µM	32µM	8.9µM	28µM	x	RECQ1 inh conf=50µM;ADP FP counter=50µM
CNc1cc[n+](C)c2ccccc12	x	x	x	x	x	n	x
Oc1ccc(Cl)cc1C1C=C(c2ccc3c(c2)OCO3)NC(c2ccc(Cl)cc2)N1 (stereo not drawn)	x	x	x	x	x	n	x
COc1ccc(CCNC(=O)CSc2ccc(-c3ccco3)nn2)cc1	n	u	u	n	35.5µM	n	u
O=C(O)CC/C(=C\c1ccc(N2CCCC2)c([N+](=O)[O-])c1)c1nc2ccccc2s1	n	n	u	u	u	u	u
CCn1c(CSc2n[nH]c(N)n2)nc2cc(C(=O)O)ccc21	n	n	u	n	31.6µM	n	56.2µM
CCc1ccc(NC(=O)CSc2nnc(-c3ccccc3)n2C)cc1	x	x	x	x	x	n	x
O=C(O)CC/C(=C\c1cc([N+](=O)[O-])ccc1Cl)c1nc2ccccc2s1	n	n	n	n	n	n	x
Nc1cc(=O)[nH]c(SCC(=O)Nc2ccc3c(c2)CCC3)n1	n	n	u	n	u	n	n
CCC(=O)CC	x	n	u	n	n	x	x
N=C(N)c1ccccc1	n	n	n	n	14.1µM!	u	x	RECQ1 inh conf=n;ADP FP counter=n
CC(C)(C)[C@H]1CCC(=O)N(CCSc2ccc(Br)cc2)CC1	x	x	x	x	x	n	x
Cc1ccc(NC(=O)C2CCCN2S(=O)(=O)c2cccc3nsnc23)cc1Cl (stereo not drawn)	x	n	x	n	x	n	x
CCc1ccc(NC(=O)COC(=O)c2ccc(Cl)c(S(=O)(=O)N3CCCCCC3)c2)cc1	n	n	n	n	u	n	u
CC(C)(C)c1ccc(C(=O)Nc2ccc(S(N)(=O)=O)cc2)cc1	n	u	n	n	n	n	x
COc1cccc(=O)c2c(C)n(-c3ccc(C(=O)O)cc3)c(C)c12	n	n	u	n	u	n	u
